In all, about 5,500 compounds went through this assay and about 2,000 (36%) were called active. Roughly 18% stayed inconclusive and do not appear here. Rule as the data show it: active = normalized growth mostly below about 0.91 (no sharp cut-off); inconclusive = no clear call, values can overlap the other calls; inactive = mostly above about 0.92. This is one part of the list.
Test: chemical genetic growth profiling, strain panel (AID 1159580);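 also: tested at 20 µM; growth read once vehicle control cultures reached saturation at 30 °C; 1 = growth at the plate median or of vehicle wells; lower values mean less growth of the strain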
Conditions: S. cerevisiae deletion strains, growth OD
[1] = locus YAL040C, strain CLN3, hits give low values
[2] = locus YCL061C, strain MRC1 (second series), hits give low values
[3] = locus YDR363W, strain ESC2, hits give low values
[4] = locus YER002W, strain NOP16, hits give low values
[5] = locus YMR307W, strain GAS1, hits give low values
[6] = locus YNL153C, strain GIM3, hits give low values
[7] = locus YNL175C, strain NOP13, hits give low values
[8] = locus YNL197C, strain WHI3, hits give low values
[9] = locus YNL224C, strain SQS1, hits give low values
[10] = locus YOR083W, strain WHI5 (second series), hits give low values
[11] = locus YPL055C, strain LGE1, hits give low values
[12] = locus YPL241C, strain CIN2, hits give low values

Measured: normalized growth

NC(=O)c1ncn(C2OC(CO)C(O)C2O)n1 (stereo not given)
inactive: [1] 1.01 | [2] 1 | [3] 1 | [4] 0.996 | [5] 1.01 | [6] 1.03 | [7] 1.01 | [8] 1.01 | [9] 1.02 | [10] 1.02 | [11] 1

COc1cc2c(CCNC(C)=O)c[nH]c2cc1Cl
inactive: [1] 0.983 | [3] 1.03 | [4] 0.956 | locus YGR078C, strain PAC10, hits give low values 1.01 | [5] 1.01 | [6] 0.926 | [7] 0.989 | [8] 0.989 | [9] 1 | locus YNL322C, strain KRE1, hits give low values 0.998 | [10] 1.03 | [12] 0.996

O=S1(=O)N(CCN2CC=C(c3c[nH]c4cc(F)ccc34)CC2)c2cccc3c2N1CCC3
inactive: [1] 0.981 | [2] 0.987 | [3] 0.997 | locus YJR075W, strain HOC1, hits give low values 1 | [6] 0.851 | [7] 0.987 | [8] 0.994 | [9] 1.02 | [10] 0.958 | [11] 0.951 | [12] 0.977

N#CC(C#N)=Cc1c(-c2ccccc2Cl)[nH]c2ccccc12
active: locus YHR030C, strain SLT2, hits give low values 0.654 | locus YLR113W, strain HOG1, hits give low values 0.821 | locus YPL256C, strain CLN2, hits give low values 0.779
inactive: locus YAR019C, strain CDC15, hits give low values 0.968 | locus YBL105C, strain PKC1, hits give low values 0.962 | locus YBR135W, strain CKS1, hits give low values 0.965 | locus YBR136W, strain MEC1, hits give low values 0.97 | locus YBR160W, strain CDC28, hits give low values 0.969 | locus YDL017W, strain CDC7, hits give low values 0.976 | locus YDL028C, strain MPS1, hits give low values 0.972 | locus YDL101C, strain DUN1, hits give low values 0.973 | locus YDL108W, strain KIN28, hits give low values 0.975 | locus YDL132W, strain cdc53, hits give low values 0.969 | locus YDL214C, strain PRR2, hits give low values 0.919 | locus YDR052C, strain DBF4, hits give low values 0.98 | locus YDR054C, strain cdc34, hits give low values 0.931 | locus YDR226W, strain ADK1, hits give low values 0.956 | locus YDR477W, strain SNF1, hits give low values 0.901 | locus YER123W, strain YCK3, hits give low values 0.889 | locus YER133W, strain GLC7, hits give low values 0.93 | locus YFL009W, strain cdc4, hits give low values 0.955 | locus YFL029C, strain CAK1, hits give low values 0.96 | locus YFR003C, strain YPI1, hits give low values 0.976 | locus YFR019W, strain FAB1, hits give low values 0.924 | locus YFR028C, strain CDC14, hits give low values 0.965 | locus YGR040W, strain KSS1, hits give low values 0.907 | locus YGR052W, strain FMP48, hits give low values 0.942 | locus YGR092W, strain DBF2, hits give low values 0.938 | locus YHR079C, strain IRE1, hits give low values 0.812 | locus YHR082C, strain KSP1, hits give low values 0.932 | locus YHR205W, strain SCH9, hits give low values 0.836 | locus YIL147C, strain SLN1, hits give low values 0.971 | locus YJL095W, strain BCK1, hits give low values 0.822 | locus YJL128C, strain PBS2, hits give low values 0.958 | locus YJL157C, strain FAR1, hits give low values 0.923 | locus YJR016C, strain ILV3, hits give low values 0.956 | locus YJR066W, strain TOR1 (second series), hits give low values 0.897 | locus YJR066W, strain TOR1, hits give low values 0.902 | locus YKL048C, strain ELM1, hits give low values 0.926 | locus YKL067W, strain YNK1, hits give low values 0.918 | locus YKL101W, strain HSL1, hits give low values 0.899 | locus YKL193C, strain SDS22, hits give low values 0.967 | locus YKL203C, strain TOR2, hits give low values 0.961 | locus YLR133W, strain CKI1, hits give low values 0.905 | locus YLR403W, strain SFP1, hits give low values 0.904 | locus YML070W, strain DAK1, hits give low values 0.886 | locus YMR001C, strain CDC5, hits give low values 0.969 | locus YMR205C, strain PFK2 (second series), hits give low values 0.919 | locus YMR277W, strain FCP1, hits give low values 0.967 | locus YNL006W, strain LST8, hits give low values 0.96 | locus YNL020C, strain ARK1, hits give low values 0.882 | locus YNL161W, strain CBK1, hits give low values 0.966 | locus YNL183C, strain NPR1, hits give low values 0.853 | locus YNL207W, strain RIO2, hits give low values 0.974 | locus YNL222W, strain SSU72, hits give low values 0.967 | locus YNL307C, strain MCK1 (second series), hits give low values 0.84 | locus YOL078W, strain AVO1, hits give low values 0.962 | locus YOL136C, strain PFK27, hits give low values 0.87 | locus YOR061W, strain CKA2, hits give low values 0.897 | locus YOR119C, strain RIO1, hits give low values 1 | locus YOR231W, strain MKK1, hits give low values 0.867 | locus YOR329C, strain SCD5, hits give low values 0.968 | locus YPL031C, strain PHO85, hits give low values 0.907 | locus YPL153C, strain RAD53, hits give low values 0.905 | locus YPL204W, strain HRR25, hits give low values 0.884 | locus YPL209C, strain IPL1, hits give low values 0.973 | locus YPR025C, strain CCL1, hits give low values 0.961 | locus YPR106W, strain ISR1, hits give low values 0.954 | locus YPR111W, strain DBF20, hits give low values 0.927 | strain NNK1, hits give low values 0.959 | strain TSCII, hits give low values 0.964

Source: PubChem BioAssay AID1159580 (chemical genetic matrix, 2015)
